# Measured values taken from PubChem BioAssay (NCI).
# This is part of a sample that, as a whole, favours compounds with a hit. Of some 83,000 tested, about 20% had one in any assay.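 In brief: 96-well plates, 48 h treatment, single concentration, percent growth endpoint.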 A number with no mark means an inactive call. Active and inactive are the calls of the source. The calls were made as follows: active = growth percent below 10; inactive = the rest.
# Tested on: MCF7 breast
# Test: NCI-60 one-dose screen, 48 h (100 = growth as untreated, 0 = no growth, -100 = all killed)
# Details: 10 µM unless noted
row,Compound,growth
1,COc1cccc(-c2cc(-c3ccc(Nc4nc(Nc5ccc(Cl)cc5)nc(Nc5ccc(Cl)cc5)n4)cc3)nc(N)c2C#N)c1,28.5%
2,CC(C)C(=O)Nc1ncc(C(=O)NCCN(Cc2ccccc2)C(=O)c2ccc(S(=O)(=O)Nc3ccccc3)cc2)s1,85.8%
3,CN1CCN(Cc2ccc(NC(=O)c3cncc(C#Cc4cnc(N)c5ccc(C#N)cc45)c3)cc2C(F)(F)F)CC1,-60.8% (active)
4,COc1ccc2c(c1)c(-c1nc(-c3cn(C)c4ccncc34)cs1)cn2C,-55.7% (active)
5,O=C(OCC(O)(CO)C(=O)NC12CC3CC(CC(C3)C1)C2)c1ccc(Cl)cc1 (centres undefined),91.6%
6,Cn1ccnc1C(=O)/C=C/c1ccc(CC(=O)Nc2cc(F)c(F)c(F)c2)cc1,10.7%
7,Cc1ccc(Nc2cc(N)nc(N)n2)cc1,86.5%
8,Cc1nc2ccccc2c(/C=C/c2ccc(Cl)cc2)c1C(=O)/C=C/c1ccccc1,11.2%
9,NS(=O)(=O)Oc1cccc(-c2nc3sccn3c2-c2ccccc2)c1,26.1%

# Tested on: HCT-116 colon
# Test: as above
# Details: 10 µM unless noted
row,Compound,growth
1,CNC(=O)c1cc(Oc2ccc3nc(NC(=O)Nc4ccc(F)cc4F)sc3c2)ccn1,20.7%
2,CCOC(=O)c1c2c(n3ccc(NC(=O)CCN4CCCC4)cc13)C(=O)c1ncccc1C2=O,-82.8% (active)
3,CNC(=O)c1cc(Oc2ccc3nc(NC(=O)c4cc(C(F)(F)F)cc(C(F)(F)F)c4)sc3c2)ccn1,12.4%
4,CC(=O)CC(=O)c1ccccc1.[Cu+2],97.7%
5,O=c1c2cccc3c(N4CCOCC4)ccc(c32)c2nc3ccccc3n12,87%
6,CN(C)C(=O)OCc1ccc2c(Cl)cc(Cl)c(O)c2n1,31.6%
7,COc1ccc(-c2ccc(-c3ccc(C(=N)N)nc3)s2)cc1,-60.4% (active)
8,CN1CCN(c2ccc(Nc3ncc4[nH]c(=O)n(Cc5ccccc5N)c4n3)cc2)CC1,91.5%
9,C=C1C(=O)O[C@H]2[C@H]1CC/C(COC(=O)NCc1ccc(Cn3c(=O)sn(CCCC)c3=O)cc1)=C\CC[C@@]1(C)O[C@@H]21,3.34% (active)
10,O=C(c1ccc(F)cc1)C1CCN(CCn2c(=O)[nH]c3ccccc3c2=O)CC1,110%
11,COc1ccc(C(=O)C2OC3=C(C(=O)CC(C)(C)C3)C2c2cccc(Oc3ccccc3)c2)cc1 (centres undefined),84.6%
12,CC1(C)C2=C(C(=O)N1Cc1ccccc1)C(c1ccco1)N(C(=O)C1CCC1)CCN2 (centres undefined),92.6%
13,COc1ccc(Nc2nccc(Nc3ccc4[nH]ncc4c3)n2)cc1,19.3%
14,Cc1nn(-c2ccccc2)c(Oc2ccccc2)c1/C=N/NC(=O)Cn1c(=O)sc2ccccc21,38.1%
15,CCN1C(=O)N(CC)C2C1NC(=S)N2/N=C/C=C/c1cccs1 (centres undefined),15.1%
16,O=C(Nc1ncc(Cc2ccc(Cl)cc2)s1)c1ccc2c(c1)OCCO2,9.61% (active)
17,C#Cc1ccc(NC(=O)Cc2ccc(/C=C/C(=O)c3nccn3C)cc2)cc1,21.6%
18,CN(C)CCOc1nc2c3cc([N+](=O)[O-])ccc3nn2c2ccccc12,16.7%

row,Compound,growth
1,CCN(CC)CCCC(Nc1c2ccc(Cl)cc2nc2ccc(OC)cc12)c1ccncc1 (centres undefined),60.8%
2,CCOC(=O)c1cnc2sc(-c3ccc(OC)cc3)nc2c1Cl,87.8%
3,COc1ccc2c(O)cc3c(c2c1)[C@H](CCl)CN3C(=O)c1cc2cc(NC(=O)CCN3CCOCC3)ccc2[se]1,-55.1% (active)
4,Oc1ccc(Cc2ccc(O)c3ncccc23)c2cccnc12,15.2%
5,CO[C@]12C=C/C(=C(/C(=O)OCc3cccnc3)C(=O)CCCCCCCC[C@]3(OC)C=C/C(=C(/C(=O)OCc4cccnc4)C(=O)CCCCCCCC1)O3)O2,-86% (active)
6,Cn1cc(-c2ccc3c(Nc4cccc(NC(=O)Nc5cccc(F)c5)c4)ncnc3c2)cn1,25.5%
7,O=c1oc2ccccc2cc1-c1nn(-c2ccccc2)cc1/C=N/Nc1nc(-c2ccccc2)c(N=Nc2ccccc2)s1,56.9%
8,CCCNNC(=O)c1ccc(CNC(=O)/C=C/c2ccccc2)cc1,1.27% [2.5 µM] (active)
9,C=C(CNCCO)[C@@H]1CC[C@]2(CO)CC[C@]3(C)[C@H](CC[C@@H]4[C@@]5(C)CCC(NCCO)C(C)(C)[C@@H]5CC[C@]43C)[C@@H]12 (some centres undefined),44.3%
10,COc1cccc(-c2cc(-c3ccc(Nc4nc(Nc5ccc(Cl)cc5)nc(Nc5ccc(Cl)cc5)n4)cc3)nc(N)c2C#N)c1,6.35% (active)
11,CC(C)C(=O)Nc1ncc(C(=O)NCCN(Cc2ccccc2)C(=O)c2ccc(S(=O)(=O)Nc3ccccc3)cc2)s1,90.9%
12,CN1CCN(Cc2ccc(NC(=O)c3cncc(C#Cc4cnc(N)c5ccc(C#N)cc45)c3)cc2C(F)(F)F)CC1,-65.7% (active)
13,COc1ccc2c(c1)c(-c1nc(-c3cn(C)c4ccncc34)cs1)cn2C,-88.6% (active)
14,O=C(OCC(O)(CO)C(=O)NC12CC3CC(CC(C3)C1)C2)c1ccc(Cl)cc1 (centres undefined),99.8%
15,Cn1ccnc1C(=O)/C=C/c1ccc(CC(=O)Nc2cc(F)c(F)c(F)c2)cc1,5.93% (active)
16,Cc1ccc(Nc2cc(N)nc(N)n2)cc1,104%
17,NS(=O)(=O)Oc1cccc(-c2nc3sccn3c2-c2ccccc2)c1,23.5%
